Measured values from PubChem BioAssay AID2284360 (EPA ToxCast).
Results filed as inconclusive are left out. Activity calls are given as the source filed them. Rule for the calls: active = hit-call score of the fitted dose curve at least 0.9, where 1 is the maximum; inconclusive = response in the unintended direction; inactive = score below 0.9.

Assay: ATG_M_19_EcoTox2: Attagene TRANS-FACTORIAL EcoTox-2 HepG2 Assay for M19 Transcription Factor (Internal Marker)
Method: ATG_EcoTox2 is a cell-based, multiplexed assay created by modifying the existing Attagene TRANS-FACTORIAL system to include a panel of nuclear receptors from some or all the following species: human (Homo sapiens), african clawed frog (Xenopus laevis), rainbow trout (Oncorhynchus mykiss), japanese medaka (Oryzias latipes), and zebrafish (Danio rerio). The ECOTOX2-FACTORIAL format uses HepG2, a human liver cell line, with measurements taken at 24 hours after chemical dosing in a 24-well plate. ATG_M_19_EcoTox2 is one of 29 assay components calculated in the ATG_EcoTox2 assay. It is designed to make measurements of mRNA induction, a form of inducible reporter, as detected with fluorescence intensity signals by Reverse transcription polymerase chain reaction (RT-PCR) and Capillary electrophoresis technology.The assay endpoint ATG_M_19_EcoTox2 was analyzed in the positive analysis fitting direction relative to DMSO as the negative control and baseline of activity. Using a type of inducible reporter, measures of mRNA for gain-of-signal activity can be used to understand the background control at the transcription factor-level as they relate to the gene. Furthermore, this assay endpoint can be referred to as a secondary readout, because this assay has produced multiple assay endpoints where this one serves a background control function. […]
Human liver HepG2 cells are transiently transfected with multiple reporter transcription units (MRTUs) in 6-well plates using FuGene 6 reagent (Roche; 3 ml FuGene/1 mg DNA). […] A major difference between the CIS and TRANS system is that in CIS activities of endogenous TFs are measured, whereas the TRANS assay evaluates changes in activities of exogenous, chimeric NR-Gal4 proteins. […] The fragments were purified using Qiaquick PCR columns (Qiagen), analyzed on an ABI 3130xL genetic analyzer (Applied Biosystems) with peak positions identified by using a set of X-rhodamine (ROX)-labeled MapMarker1000 molecular weight standards (BioVentures). […]

Question: With `[Cl][Sn]([c]1ccccc1)([c]1ccccc1)[c]1ccccc1` as the compound, how does the outcome read?
Answer: inactive

Question: Which outcome does the source give for `O=S(=O)(O)C(F)(F)C(F)(F)C(F)(F)C(F)(F)C(F)(F)C(F)(F)F` here?
Answer: inactive

Question: For `CCCCOCN(C(=O)CCl)c1c(CC)cccc1CC`, which outcome is on record?
Answer: inactive
